# Sampled rows, rich in hits. Any-hit rate of the full collection: about 1.1%.
# MOR-DOR ag – agonists of human mu-delta opioid receptor heterodimerization. P35372+P41143. cells, OPRM1-OPRD1 heterodimerization, luminescence. activation, % at 9.3 µM. 0.3% of 340,000 active; in the data active = activation above about 18%;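 note: 0% = vehicle-treated cells and 100% = reference agonist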
# Target sequence (P35372 whole entry, looked up): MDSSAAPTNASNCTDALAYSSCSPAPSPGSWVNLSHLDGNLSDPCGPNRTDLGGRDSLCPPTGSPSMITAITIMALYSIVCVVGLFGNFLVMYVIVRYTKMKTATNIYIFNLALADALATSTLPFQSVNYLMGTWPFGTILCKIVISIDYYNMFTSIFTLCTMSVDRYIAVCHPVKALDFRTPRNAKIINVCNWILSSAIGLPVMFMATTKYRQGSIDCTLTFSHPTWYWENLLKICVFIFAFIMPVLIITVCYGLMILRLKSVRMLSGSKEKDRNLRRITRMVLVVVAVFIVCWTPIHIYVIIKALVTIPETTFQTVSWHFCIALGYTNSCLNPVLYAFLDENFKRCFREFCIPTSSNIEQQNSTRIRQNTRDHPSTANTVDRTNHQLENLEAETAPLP
# Target sequence (P41143 whole entry, looked up): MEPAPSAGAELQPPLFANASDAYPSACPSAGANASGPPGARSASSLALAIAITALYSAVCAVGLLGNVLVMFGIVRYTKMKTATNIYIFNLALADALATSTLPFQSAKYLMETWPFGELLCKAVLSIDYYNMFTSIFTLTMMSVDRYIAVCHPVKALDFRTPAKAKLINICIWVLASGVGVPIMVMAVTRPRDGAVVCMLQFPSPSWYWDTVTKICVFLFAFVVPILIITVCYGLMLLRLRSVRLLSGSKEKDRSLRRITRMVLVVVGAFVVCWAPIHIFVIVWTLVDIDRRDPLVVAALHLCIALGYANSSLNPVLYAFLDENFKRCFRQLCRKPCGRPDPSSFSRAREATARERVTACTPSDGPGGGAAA
# MOR-DOR inv ag-1 – inverse agonists of human mu-delta opioid receptor heterodimerization. P35372+P41143. cell-based MOR-DOR heterodimer luminescence, inverse agonism. inhibition, % at 9.3 µM. 0.21% of 340,000 active. AID 504357; in the data active = inhibition above about 22%, passing the limit was not always enough;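 note: 0% = cells with DMSO and 100% = wells without cells with DMSO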
# HTR5A ag – activates human HTR5A in OPRM1-OPRD1 agonist counter-screen; HTR5A agonist assay, luminescence, cell-based; activation, % at 9.3 µM; 0.61% of 340,000 active; AID 504692; in the data active = activation mostly above about 9.5%, no sharp cut-off; inactive = mostly below about 7.6%;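 note: 0% = cells with vehicle only and 100% = reference agonist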
# HTR5A inv ctr – HTR5A inverse agonism, opioid heterodimer counter-screen | HTR5A cell line, luminescence | inhibition, % at 9.3 µM | 0.083% of 340,000 active | AID 504634; in the data active = inhibition mostly above about 23%, no sharp cut-off; inactive = mostly below about 18%;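 note: 0% = cells with DMSO and 100% = no-cell wells with DMSO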
# MOR-DOR inv ag-2 – counter-screen for HTR5A inverse agonists: OPRM1-OPRD1 heterodimerization inverse agonism | AID 504912 | shares compounds with HTR5A inv ctr | U2OS counter-screen cells, complementation luminescence | 190 tested, under 10 active | inhibition, % at 9.3 µM;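 note: 0% = cells with DMSO and 100% = wells without cells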
# HTR5A inv confrm – confirmation of human HTR5A inverse agonists; inhibition, % at 9.3 µM; HTR5A-expressing cells, inverse agonism, luminescence; shares compounds with HTR5A inv ctr; 190 tested, under 10 active;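 note: 0% = cells with DMSO and 100% = no cells with DMSO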
# The depositor's hits bear a star; i = inactive; x = not tested or not shown. Unless noted, the rule behind the calls is not given here.
SMILES,MOR-DOR ag,MOR-DOR inv ag-1,HTR5A ag,HTR5A inv ctr,MOR-DOR inv ag-2,HTR5A inv confrm
O=[N+]([O-])c1ccc(/C=N/Nc2ccc3ccccc3c2)o1,7,-51,-11,28*,-71,18
COC(=O)c1ccccc1-c1c2ccc(=N)cc-2oc2cc(N)ccc12,-5,27,-10,35*,13,30
CC(C)(C)C(=O)NC(=S)NNC(=O)C(c1ccccc1)c1ccccc1,-4,22,-15,45*,2,23
Cc1n[nH]c(=S)n(NC(=O)CC(=O)Nn2c(=S)[nH]nc(C)c2=O)c1=O,3,-17,-24,65*,-85,16
CC(=O)Nc1ccc(/C=N/NC(=O)CNS(=O)(=O)c2ccccc2)cc1,-1,4,1,-2,x,x
CC(C)C(NC(=O)Nc1ccccc1)C(=O)Nc1cccc(S(=O)(=O)N(C)C)c1 (stereo unspecified),0,1,8,-42,x,x
CCN(CC(=O)Nc1ccccc1C(F)(F)F)C(=O)CN1C(=O)NC(C)(c2ccc3ccccc3c2)C1=O (stereo unspecified),2,-8,2,-5,x,x
CC(C)n1cnc2c(Nc3cccc(Cl)c3)nc(NCCCO)nc21,-1,4,-2,6,x,x
C=CCSc1nnc(CC(OC)OC)n1-c1ccccc1,1,-9,3,39*,-11,-8
COc1ccc(NC(=O)c2[nH]c(C)c(C(C)=O)c2C)cc1Cl,0,2,0,-6,x,x
COc1ccc(CNc2ncnc3sccc23)cc1,1,-6,-9,25*,-12,-5
C[C@H](NC(=O)[C@H]1N2C(=O)c3ccccc3C2SC1(C)C)C(=O)NCc1ccncc1 (stereo partly specified),-2,8,2,1,x,x
CC(Oc1ccc(Br)cc1)C(=O)Nc1cc(Cl)ccc1N1CCN(C)CC1 (stereo unspecified),4,-25,-3,8,x,x
O=C(NNc1ccc([N+](=O)[O-])cn1)Nc1ccc(N=Nc2ccccc2)cc1,3,-14,-9,36*,-45,18
CCN(CC)CCCN(C(=O)c1ccc(Br)cc1)c1nc(-c2ccc(OC)cc2)cs1,7,-36,2,5,x,x
CC(=O)N1CCc2ccccc2C1CC(=O)O (stereo unspecified),-1,6,2,43*,-13,-14
CC(=O)N1c2ccccc2-c2nc3ccccc3n2C1C (stereo unspecified),-4,17,-8,32*,-8,0
COc1ccc(S(=O)(=O)N(Cc2ccccc2)Cc2nc3ccccc3c(=O)[nH]2)cc1,3,-12,0,-6,x,x
COc1ccc(Cl)cc1NC(=O)Nc1cnccn1,0,2,-16,41*,-51,-3
Cc1cccc(-n2ncc3c(NCc4ccc5c(c4)OCO5)ncnc32)c1,5,-25,7,-37,x,x
Cc1ccc(NC(=O)c2ccc(N3CCCC3=O)cc2)cc1S(=O)(=O)N1CCCCC1,-3,13,-5,13,x,x
COc1cccc(C(=O)Nc2ccc(N3CCN(C(=O)c4cccs4)CC3)cc2)c1,-1,4,-14,33*,i,-13
NS(=O)(=O)c1ccc(N=Nc2c[nH]c(=O)c(O)c2)cc1,-4,19,-9,32*,16,29
O=[N+]([O-])c1ccc(S(=O)(=O)Nc2cccc(-c3ccc(N4CCOCC4)nn3)c2)cc1,5,-35,-1,43*,-21,-13
N#CC1=C(N)Oc2c(ccc3cccnc23)C1c1ccccc1 (stereo unspecified),-3,14,-12,33*,-7,5
SMILES,MOR-DOR ag,MOR-DOR inv ag-1,HTR5A ag,HTR5A inv ctr,MOR-DOR inv ag-2,HTR5A inv confrm
O=C(O)C(Cc1ccccc1)NC(=O)C(c1ccccc1)c1ccccc1 (stereo unspecified),-3,14,0,19,x,x
COc1ccc(/C=C(/NC(=O)c2cccs2)C(=O)NCc2ccco2)cc1OC,-1,8,14,44*,-37,-8
COc1cccc(CN2CCNC(=O)C2CC(=O)NCCCC2CCCC2)c1OC (stereo unspecified),-2,11,3,-8,x,x
CCc1ccc(C(=O)NNc2cc(Cl)cc(Cl)c2)cc1,3,-16,-1,-8,x,x
CC(C)C(C(=O)OCC(=O)c1cccc([N+](=O)[O-])c1)N1C(=O)[C@@H]2[C@H]3CC[C@H](C3)[C@@H]2C1=O (stereo partly specified),-3,17,4,-9,x,x
COc1cc(/C=C/C(=O)c2ccc(O)cc2)ccc1OCC#N,-3,16,-14,48*,-20,0
CN(C)/N=C/c1cc([N+](=O)[O-])ccc1O,-1,8,-9,28*,-23,7
COc1cccc(/C=N/Nc2nc(Nc3ccccc3)nc(-n3nc(C)cc3C)n2)c1O,1,-4,-18,40*,i,-4
CN(C(=O)c1ccc(NC(=O)Cc2ccc(NC(=O)C3CCN(C(=O)C4CCCCC4)CC3)cc2)cc1)C1CCCC1,-2,9,-5,16,x,x

# Assay outcomes (PubChem)
